Laboratory results published in PubChem BioAssay (EPA / NIEHS).
Records with an inconclusive call do not appear. The source made the active and inactive calls. The calls were made as follows, unless noted: active = hit-call score of the fitted dose curve at least 0.9, where 1 is the maximum; inconclusive = response in the unintended direction; inactive = score below 0.9.

Tests used:
[1] = Tanguay_ZF_120hpf_PIG_legacy: (Legacy) Oregon State University Tanguay Lab 120 Hour Post-fertilization zebrafish Assay for Pigmentation Malformation (AID 2283650)
Method in brief: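 Dechorionated Tropical 5D wild-type embryos, one per well from 6 hpf, statically exposed at 28C in the dark until 120 hpf, 0.64% DMSO final. Pigmentation scored present/absent by brightfield microscopy; dead embryos not scored; fitted versus DMSO.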

[2] = Tanguay_ZF_120hpf_CIRC_legacy: (Legacy) Oregon State University Tanguay Lab 120 Hour Post-fertilization zebrafish Assay for Circulatory Malformation (AID 2283651)
Method in brief: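 Using wild-type Tropical 5D zebrafish, we exposed dechorionated embryos from 6 to 120 hpf in embryo medium with 0.64% DMSO. Circulatory defects were scored as present or absent; 5uM trimethyltin chloride served as positive control.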

[3] = Tanguay_ZF_120hpf_SWIM_legacy: (Legacy) Oregon State University Tanguay Lab 120 Hour Post-fertilization zebrafish Assay for Swim Bladder Malformation (AID 2283654);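 also: swim bladder malformation in each larva scored yes or no under brightfield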
Method in brief: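 Dechorionated wild-type Tropical 5D zebrafish embryos, one per well from 6 hpf, were statically exposed at 28C until 120 hpf in 0.64% DMSO. Swim bladder malformation scored as present/absent by brightfield microscopy; not scored in dead larvae.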

[4] = Tanguay_ZF_120hpf_TRUN_legacy: (Legacy) Oregon State University Tanguay Lab 120 Hour Post-fertilization zebrafish Assay for Truncated Body (AID 2283655)
Method in brief: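 Truncated body is recorded as a binary endpoint at 120 hpf by brightfield imaging of wild-type 5D larvae. Exposure runs statically from 6 hpf at 28C with 0.64% DMSO; embryos dying earlier are not scored.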

[5] = Tanguay_ZF_120hpf_NC_legacy: (Legacy) Oregon State University Tanguay Lab 120 Hour Post-fertilization zebrafish Assay for Notochord and Tail Malformation (AID 2283656)
Method in brief: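 Dechorionated 5D zebrafish, 1/well from 6 hpf; static exposure to 120 hpf, 28C, sealed, dark; final DMSO 0.64% v/v. NC scored binary (present/absent); dead embryos not scored. Fit vs DMSO baseline, gain direction.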

[6] = tested on: Thyroperoxidase (TPO), gene 54314; experiment: CCTE_Simmons_AUR_rTPO: CCTE's Amplex UltraRed Assay for Thyroperoxidase (TPO) Inhibition, Simmons Lab (AID 2283662);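 also: potency for loss of signal meaning inhibition of peroxidase activity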
Method in brief: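 Rat thyroid microsomes (5 ug protein) were incubated with test compound (8 concentrations, 5 nM–87.5 uM final, 0.5% DMSO), 25 uM Amplex UltraRed and 300 uM H2O2 in 200 mM phosphate buffer for 30 min at 37C in the dark; fluorescence read at 544/590 nm.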

[7] = CCTE_Simmons_CellTiterGLO_HEK293T: Viability Assessment in CCTE's Assays for Thyroperoxidase (TPO) Inhibition, Simmons Lab (AID 2283665)
Method in brief: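 Cytotoxicity counter-screen: human HEK293T cells in low-serum (1% FBS) medium receive test chemical, 5 nM to 87.5 uM final, for 24 h; ATP is quantified by luciferase luminescence.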

[8] = Tanguay_ZF_120hpf_TR_legacy: (Legacy) Oregon State University Tanguay Lab 120 Hour Post-fertilization zebrafish Assay for Touch Response (AID 2283667)
Method in brief: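 Tropical 5D wild-type zebrafish embryos statically exposed to 120 hpf at 28°C, sealed and dark-covered, 0.64% DMSO final; touch response scored as present/absent by brightfield microscopy at 120 hpf. Trimethyltin chloride 5 uM positive control; dead embryos not scored.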

[9] = STM_H9_OrnithineISnorm_perc: Stemina devTOX quickPredict H9 human embryonic stem cell (hESC)-based Assay for Ornithine (ORN) Metabolite Biomarker, Normalized (AID 2283712; active = hit-call score of the fitted dose curve at least 0.9, where 1 is the maximum; inactive = score below 0.9;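 also: ornithine released into spent medium during last day measured by mass spectrometry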)
Method in brief: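 Cells: undifferentiated H9 hESC. Dosing: 72 h, media replaced every 24 h. Sample: final 24-h conditioned media, 40% acetonitrile. Read: UPLC-HRMS ornithine area vs 13C standard, % DMSO control.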

[10] = STM_H9_CystineISnorm_perc: Stemina devTOX quickPredict H9 human embryonic stem cell (hESC)-based Assay for Cystine (CYSS) Metabolite Biomarker, Normalized (AID 2283713; active = hit-call score of the fitted dose curve at least 0.9, where 1 is the maximum; inactive = score below 0.9)
Method in brief: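 Secreted cystine was measured by UPLC-HRMS in H9 hESC medium after 72h compound exposure with 24-hourly replenishment. Values are standard-normalized areas relative to 0.1% DMSO.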

[11] = STM_H9_OrnCyssISnorm_ratio: Stemina devTOX quickPredict H9 human embryonic stem cell (hESC)-based Assay for Ornithine (ORN):Cystine (CYSS) Ratio (AID 2283714)
Method in brief: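 Undifferentiated H9 hESCs exposed 72 h, media and compound replaced every 24 h; final 24-h conditioned media deproteinized and analysed by UPLC-HRMS against C13 spike-ins. Value is the internal-standard-normalized ORN/CYSS ratio versus 0.1% DMSO.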

[12] = Tanguay_ZF_120hpf_ActivityScore_legacy: (Legacy) Oregon State University Tanguay Lab 120 Hour Post-fertilization zebrafish Assay Score for Activity (AID 2283742)
Method in brief: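 Dechorionated Tropical 5D embryos, one per well from 6 hpf, statically exposed to 120 hpf at 28 °C in 0.64% DMSO. Mortality and malformations scored binary by brightfield microscopy; activity score combines 18 endpoints, fitted positively versus DMSO.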

[13] = CCTE_Padilla_ZF_144hpf_TERATOSCORE: (Legacy) CCTE's 144 Hour Post-fertilization zebrafish Assay Teratoscore, Padilla Lab (AID 2283679; active = hit-call score of the fitted dose curve at least 0.9, where 1 is the maximum; inactive = score below 0.9;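 as to AC50: zebrafish embryos with chorions exposed by immersion from 6-8 hpf to 5 dpf with daily renewal; teratogenicity score from eye scoring of death hatching and malformations at 144 hpf; higher score means more developmental defects relative to DMSO baseline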)
Method in brief: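 Larvae scored by eye at 144 hpf for death, hatching and malformations after a day in clean Hanks'. Before that, daily-renewed exposure at 80 uM (0.4% DMSO, 26C) from roughly 6-8 hpf through 5 dpf, 4 embryos per chemical.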

[14] = CEETOX_H295R_MTT_cell_viability: Viability Assessment in the CeeTox HT-H295R MTT Assay (AID 2283718; active = hit-call score of the fitted dose curve at least 0.9, where 1 is the maximum; inactive = score below 0.9)
Method in brief: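 Human H295R adrenal cells, prestimulated 48 h with 10 uM forskolin, were exposed 48 h to chemicals in 0.1% DMSO. Viability was measured in the same wells by MTT (0.5 mg/ml, 4 h, 37 C), absorbance 570/650 nm, as percent of controls.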

[15] = read-out: kallikrein-3 (KLK3), KLK3 (gene 354); experiment: LTEA_HepaRG_KLK3: Life Technologies and Expression Analysis (LTEA) Assay for kallikrein-3 (KLK3) using HepaRG (AID 2283652; active = hit-call score of the fitted dose curve at least 0.9, where 1 is the maximum; inactive = score below 0.9); settings: mRNA level, 48 h; actives raise or lower the signal
Method in brief: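 Differentiated human HepaRG cells in serum-free induction medium exposed 48 h in duplicate, eight-point half-log series from 100 uM in 0.5% DMSO. KLK3 mRNA by qRT-PCR, normalised to ACTB, GAPDH, POLR2A; bidirectional fit versus DMSO.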

[16] = read-out: solute carrier (SLC22A6), SLC22A6 (gene 9356); experiment: LTEA_HepaRG_SLC22A6: Life Technologies and Expression Analysis (LTEA) Assay for solute carrier (SLC22A6) using HepaRG (AID 2283653; active = hit-call score of the fitted dose curve at least 0.9, where 1 is the maximum; inactive = score below 0.9); settings: mRNA level, 48 h; actives raise or lower the signal
Method in brief: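 Read-out is SLC22A6 transcript level by qRT-PCR, normalised to three housekeeping genes and fitted for gain or loss relative to 0.5% DMSO vehicle. Human HepaRG cells received chemicals at up to 100 uM for 48 h.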

[17] = read-out: solute carrier (SLC10A1), SLC10A1 (gene 6554); experiment: LTEA_HepaRG_SLC10A1: Life Technologies and Expression Analysis (LTEA) Assay for solute carrier (SLC10A1) using HepaRG (AID 2283657; active = hit-call score of the fitted dose curve at least 0.9, where 1 is the maximum; inactive = score below 0.9); settings: mRNA level, 48 h; actives raise or lower the signal
Method in brief: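 HepaRG cells (single lot) exposed 48 h in serum-free induction medium, 8-point half-log series from 100 uM top in 0.5% DMSO, duplicate. SLC10A1 mRNA by qRT-PCR normalised to ACTB, GAPDH, POLR2A; bidirectional fit versus DMSO.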

[18] = read-out: matrix metalloproteinase-1 (MMP1), MMP1 (gene 4312); experiment: LTEA_HepaRG_MMP1: Life Technologies and Expression Analysis (LTEA) Assay for matrix metalloproteinase-1 (MMP1) using HepaRG (AID 2283658; active = hit-call score of the fitted dose curve at least 0.9, where 1 is the maximum; inactive = score below 0.9); settings: mRNA level, 48 h; actives raise or lower the signal
Method in brief: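 HepaRG, ~100,000 cells/well, 48 h pre-culture; serum-free induction medium; test chemical 8 conc (max 100 uM, half-log), duplicate, 48 h; 0.5% DMSO; qRT-PCR MMP1, housekeeping-normalized; gain/loss fit vs DMSO.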

[19] = read-out: Cytochrome P450 (CYP24A1_1), CYP24A1 (gene 1591); experiment: LTEA_HepaRG_CYP24A1_1: Life Technologies and Expression Analysis (LTEA) Assay for Cytochrome P450 (CYP24A1_1) using HepaRG (AID 2283671; active = hit-call score of the fitted dose curve at least 0.9, where 1 is the maximum; inactive = score below 0.9); settings: mRNA level, 48 h; actives raise or lower the signal
Method in brief: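 Differentiated human HepaRG cells in serum-free induction medium, exposed 48 h in duplicate to eight half-log concentrations from 100 uM top, 0.5% DMSO. Transcript measured by TaqMan qRT-PCR, normalised to ACTB, GAPDH, POLR2A; bidirectional fitting versus DMSO.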

Measured: AC50

COS(C)(=O)=O
inactive: [1] | [2] | [3] | [4] | [5] | [7] | [8] | [12]
active: [6] 49.7 µM | [9] 71.4 µM | [10] 62.6 µM | [11] 65.5 µM

OCC(CO)(CO)CO
inactive: [2] | [3] | [4] | [5] | [8] | [13] | [12]

CCn1nc(C)c2c1C(=O)NCC(c1ccc(O)cc1)=N2
active: [6] 11.9 µM
inactive: [1] | [2] | [3] | [4] | [5] | [7] | [8] | [14] | [12]

CCOC(N)=O
inactive: [1] | [2] | [3] | [4] | [5] | [8] | [12]

O=C(O)[C@H](O)[C@@H](O)C(=O)O
inactive: [1] | [2] | [3] | [4] | [5] | [8]

O=C1CN(N=Cc2ccc([N+](=O)[O-])o2)C(=O)N1
active: [9] 7.42 µM | [10] 5.91 µM | [11] 6.21 µM
inactive: [2] | [3] | [4] | [5] | [8] | [13] | [12]

O=C(O)c1ccc2c(c1)nc(C(=O)NC1CCN(C3CC3)CC1)n2Cc1cc(-c2ccc(Cl)s2)on1
inactive: [1] | [2] | [3] | [4] | [5] | [8] | [12]

CCCC(CCC)C(=O)O
active: [13] 78.7 µM | [9] 334 µM | [10] 242 µM | [11] 293 µM
inactive: [1] | [2] | [15] | [16] | [3] | [4] | [5] | [17] | [18] | [8] | [19] | [12]

CNC(C)=O
inactive: [1] | [2] | [3] | [4] | [5] | [8] | [12]
